Laboratory results as given in PubChem BioAssay (NCI).
About 79,000 compounds went through this panel and 15% of them were active in at least one assay; those are over-represented in the sample as a whole. Calls of active or inactive are those of the source. Cut-off read from the data, not from the text of the source: active = growth inhibition above about 70%; inactive = the rest.

Legend:
[1] = NCI Yeast Anticancer Drug Screen. Data for the rad50 strain (AID 155);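 note: 0% = growth of vehicle-only cultures of the same strain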; details: S. cerevisiae rad50 strain growth inhibition; at 50.0 µM; hits give high values
Procedure, shortened: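 Readout: growth inhibition relative to vehicle-treated cultures. Compound exposure was carried out in a genetically defined yeast strain deficient in DNA damage repair.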

[2] = NCI Yeast Anticancer Drug Screen. Data for the mec2-1 strain (AID 157); details: S. cerevisiae mec2-1 strain, at 50.0 µM, hits give high values
Procedure, shortened: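 Mutant yeast (mec2-1) grown with compound; growth inhibition relative to vehicle control reported.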

[3] = NCI Yeast Anticancer Drug Screen. Data for the sgs1 mgt1 strain (AID 161);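 note: 0% = growth of cultures given vehicle only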; details: S. cerevisiae sgs1 mgt1 strain, at 50.0 µM, hits give high values
Procedure, shortened: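 Percent growth inhibition was derived by comparing compound-exposed mutant yeast with vehicle-exposed cultures. The strain carries alterations in DNA damage repair.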

[4] = NCI Yeast Anticancer Drug Screen. Data for the cln2 rad14 strain (AID 165);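 note: 0% = growth equal to vehicle treated cultures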; details: S. cerevisiae cln2 rad14 strain, at 50.0 µM, hits give high values
Procedure, shortened: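 Readout is yeast growth inhibition versus vehicle-treated controls, using a strain with cln2 and rad14 alterations exposed to compound.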

[5] = NCI Yeast Anticancer Drug Screen. Data for the bub3 strain (AID 167); details: S. cerevisiae bub3 mutant strain, at 50.0 µM, hits give high values
Procedure, shortened: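 Readout: yeast growth inhibition, expressed relative to vehicle-only wells. The test organism is a mutant strain from a panel with lesions in DNA repair or checkpoint genes.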

[6] = NCI Yeast Anticancer Drug Screen. Data for the mlh1 rad18 strain (AID 175); details: S. cerevisiae mlh1 rad18 strain growth inhibition; at 50.0 µM; hits give high values
Procedure, shortened: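 Genetically defined yeast (DNA repair-deficient) exposed to compounds; growth inhibition determined relative to vehicle.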

Measured: growth inhibition

COP(=O)(OC)C(=O)c1ccccc1
inactive: [1] -11.6% | [2] -17.2% | [3] -7.8% | [4] -31.9% | [5] -23.8% | [6] -16.1%

[N-]=[N+]=C1CNC(=O)NC1=O
inactive: [1] 9.9% | [2] -19.6% | [3] -10.6% | [4] 0.05% | [5] -0.15% | [6] 1.05%

Nc1cccc2scnc12 (tested in a mixture with another compound)
inactive: [1] -13.9% | [2] 3.8% | [3] 29.7% | [4] -7.85% | [5] -10.3% | [6] 19.1%

N#CCCCCCl
inactive: [1] 19.4% | [2] 10.9% | [3] 16.3% | [4] 25.2% | [5] 13.6% | [6] 28.9%

O=C(Oc1ccc(S(=O)(=O)F)cc1Cl)c1ccccc1Cl
active: [1] 99.4% | [2] 99.6% | [3] 99.5% | [4] 99.3% | [5] 99.4% | [6] 99.4%

CCCN(CCC)C(=O)[S-].CCCN(CCC)C(=O)[S-].[Ni+2]
inactive: [1] 35% | [2] -6.25% | [3] 33.4% | [4] -38.6% | [5] 2.7% | [6] -3.5%

OCC(Br)(Br)Br
inactive: [1] 44.4% | [2] -4.3% | [3] 19.5% | [4] 3.7% | [5] -2.55% | [6] 27.9%

CCCC(C)C1(C)C(=O)NC(=O)N(C)C1=O (centres undefined)
inactive: [1] 4.35% | [2] 18.1% | [3] 0.15% | [4] 11.8% | [5] 1.05% | [6] -11.9%

O=C1C=CC(=Nc2cc(Cl)c(O)c(Cl)c2)C=C1
inactive: [1] 26.6% | [2] 42.5% | [3] 32.5% | [4] 20.1% | [5] 31.1% | [6] 42.8%

CCOc1ccc(OCC)c(C(O)C(C)NC(C)C)c1 (centres undefined)
inactive: [1] -0.55% | [2] 9.1% | [3] 6% | [4] 0.1% | [5] -3.6% | [6] -10.2%

Nc1ncnc(N)n1
inactive: [1] -7.3% | [2] -17.1% | [3] 13.3% | [4] -28.8% | [5] -2.2% | [6] -9.65%

Cc1ccc2[nH]cc(CCN(C)C)c2c1
inactive: [1] 22.6% | [2] -16.5% | [3] 8.25% | [4] 7.65% | [5] 10.2% | [6] 19.6%

COC(C)CCOC(=O)Cc1ccccc1 (centres undefined)
inactive: [1] 16.1% | [2] -5.25% | [3] -0.15% | [4] -41% | [5] 13.4% | [6] 5.25%

C/C(=N\NC(N)=O)C(CN(C)C)C(c1ccccc1)c1c(O)c2ccccc2oc1=O (centres undefined)
inactive: [1] 15.8% | [2] 21.1% | [3] 15.6% | [4] 5% | [5] 9.7% | [6] 8%

COC(=O)c1ccc(C=C(C#N)C#N)cc1
inactive: [1] -5.75% | [2] -2.6% | [3] -27.9% | [4] 30.6% | [5] 2.45% | [6] -21%

COc1cc2c(c(OC)c1OC)-c1ccc(O)cc1C(NC(C)=O)CC2 (centres undefined)
inactive: [1] -13.2% | [2] -18.8% | [3] -4.1% | [4] 17.4% | [5] 0.65% | [6] 31.2%

CCC(c1ccc(OC)cc1)C(N)c1ccc(OC)cc1 (centres undefined)
inactive: [1] -14.3% | [2] 1.05% | [3] -11.9% | [4] -10.5% | [5] -4.35% | [6] -0.3%

CCN1C(=O)C(=Cc2ccc(-c3ccccc3)cc2)C(=O)N(CC)C1=S
inactive: [1] 32.4% | [2] -5.5% | [3] 23.1% | [4] 16.9% | [5] 15.4% | [6] 20.4%

CC(C)(C)C1COP(=S)(C(C)(C)C)OC1 (centres undefined)
inactive: [1] -8.3% | [2] -5.6% | [3] -0.55% | [4] -20.5% | [5] -0.5% | [6] -5.15%

CCCCCCCCCCC(O)C1CCC(C(O)CCC(O)C2CCC(CCCCCCC[C@H](O)CC3=C[C@@H](C)OC3=O)O2)O1 (some centres undefined)
inactive: [1] 31.4% | [2] 6.55% | [3] 1.55% | [4] 12.9% | [5] 19.1% | [6] 27.2%

COc1ccccc1N
inactive: [1] -2.9% | [2] 1.25% | [3] 4.3% | [4] -8.05% | [5] -9.45% | [6] -17.4%

Clc1ccc([As](c2ccc(Cl)cc2)c2ccc(Cl)cc2)cc1
inactive: [2] 48.1% | [4] 13.7% | [5] 30.5% | [6] 48.4%
active: [1] 77.5% | [3] 74.3%

O=S(O)(O)=S.[Co+3].[NH-]CC[NH-].[NH-]CC[NH-].[NH2-].[NH2-]
inactive: [1] -8.05% | [2] -6.85% | [3] 2% | [4] -19.4% | [5] 14.8% | [6] 7.05%

c1ccc2c(c1)CCNC2
inactive: [1] 21.8% | [2] 13.2% | [3] 19% | [4] 5.15% | [5] -0.55% | [6] 24.4%

O=C1SCCC1NP(=O)(Oc1ccccc1)Oc1ccccc1 (centres undefined)
inactive: [1] 5.35% | [2] 23.1% | [3] -1.35% | [4] -10.9% | [5] 9.25% | [6] 21.9%

O=P1(N(CCCl)CCCl)Oc2c(Cl)cc(Cl)c(Cl)c2Cc2c(Cl)c(Cl)cc(Cl)c2O1
inactive: [1] -15.1% | [2] -31.7% | [3] 2.85% | [4] 0.25% | [5] -14.2% | [6] -10.7%

C[N+](C)(C)CC1CCCCCCCCCCC1=O (centres undefined)
inactive: [1] -4.85% | [2] -10.4% | [3] -25.2% | [4] 7.75% | [5] -16.4% | [6] -9.75%

CN(C)CCNC(=O)c1ccc([N+](=O)[O-])c(C(C)(C)C(=O)Nc2ccc(N(CCCl)CCCl)cc2)c1
inactive: [1] -1% | [2] -24.4% | [3] 8.9% | [4] -44.2% | [5] -10.8% | [6] -24.9%

COc1ccc(-c2nc(-c3ccc(N=Cc4ccc(N(CCCl)CCCl)cc4)cc3)cs2)cc1
inactive: [1] 58% | [2] 11.4% | [3] 57% | [4] 27.1% | [5] 11.5% | [6] 42.6%

CC(C)(C)c1ccc(OP(=O)(Oc2ccccc2)Oc2ccccc2)cc1
inactive: [1] 15.9% | [2] 0.05% | [3] -8.15% | [4] -30.9% | [5] 24.1% | [6] 33.9%

O=C(OCCOc1ccccc1)C(Cl)(Cl)Cl
inactive: [1] -6.05% | [2] -7.1% | [3] 10.6% | [4] -8.8% | [5] 12.3% | [6] 3.25%

CCCC[P+](C#Cc1ccccc1)(CCCC)CCCC
inactive: [1] 8.65% | [2] 3.5% | [3] 9.5% | [4] 3.75% | [5] -3.2% | [6] 2%

O=c1c2ccccc2oc2ccccc12 (tested in a mixture with another compound)
inactive: [1] 18.9% | [2] 17.7% | [3] 11.7% | [4] 10.2% | [5] 23.2% | [6] 17.1%

COc1cc(-c2[nH]ccc2Cl)oc1C1=C2N=C3C=C2C(C(C)C)C1CCCCCCCC3 (centres undefined)
active: [1] 85.3% | [2] 83.6% | [3] 89% | [4] 89.1% | [5] 88.3% | [6] 89.6%

C(=C/[PH+](c1ccccc1)c1ccccc1)/[PH+](c1ccccc1)c1ccccc1.C(=C/[PH+](c1ccccc1)c1ccccc1)/[PH+](c1ccccc1)c1ccccc1.C(=C/[PH+](c1ccccc1)c1ccccc1)/[PH+](c1ccccc1)c1ccccc1.[Pt]
inactive: [1] 8.65% | [2] 17.6% | [3] 36% | [4] 36.9% | [5] 13.8% | [6] 36.5%

COc1ccc(/C=C\[N+](=O)[O-])cc1OCc1ccccc1
inactive: [1] 7.2% | [2] 8.35% | [3] 22.6% | [4] -13.6% | [5] 7.2% | [6] 8.05%

CC1CCC2NCCNC2C1 (centres undefined)
inactive: [1] 2.45% | [2] 6.65% | [3] -8.9% | [4] 5.35% | [5] 0.65% | [6] 23.4%

CCC[CH2][Sn]1([CH2]CCC)[O]C(=O)c2ccc(N)cc2[O]1
active: [1] 87.3% | [2] 92.5% | [3] 89.5% | [4] 89.4% | [5] 89.1% | [6] 89.8%

Cc1ccccc1[N+](=O)[O-]
inactive: [1] 19.1% | [2] 13.6% | [3] 2.5% | [4] 9.45% | [5] -10.1% | [6] -3.3%
